Compound activity deposited in PubChem BioAssay by National Center for Advancing Translational Sciences (NCATS).
Anesthetic bind: qHTS Assay for Identification of Novel General Anesthetics | Ferritin light chain (Equus caballus), P02791 | Potency, µM (highest dose often 77.5 µM), most hits filed as inhibitors | apoferritin/1-aminoanthracene competitive binding, fluorescence | 350,000 tested, 0.074% active | AID 485281, 2010; also: nearly all actives have a fitted effect of over 20% in size
Target sequence (P02791 2-175 limits assumed): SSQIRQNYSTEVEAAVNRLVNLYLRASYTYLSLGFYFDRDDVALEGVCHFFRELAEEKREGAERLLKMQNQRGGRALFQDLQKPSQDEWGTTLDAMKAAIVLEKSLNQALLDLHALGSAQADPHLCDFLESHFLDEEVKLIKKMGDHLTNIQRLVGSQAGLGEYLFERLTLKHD
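10 uM apoferritin + 50% sat. 1-AMA, PBS; cpd 10 min RT; Ex380/Em535 endpoint; normalized to free probe vs complex; 4-param Hill fit; propofol titration as pos. ctrl.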
mIDH1 inhibitor: qHTS for Inhibitors of mutant isocitrate dehydrogenase 1 (IDH1): qHTS; Potency, µM (doses to about 76.6 µM), hits mostly inhibitors; IDH1-R132H enzyme, NADPH consumption, diaphorase/resazurin fluorescence; 390,000 tested, 0.093% active; Isocitrate dehydrogenase [NADP] cytoplasmic (Homo sapiens), O75874; also: nearly all actives have a fitted effect of over 65% in size
Target sequence (O75874 whole entry R132H, stated change not applied): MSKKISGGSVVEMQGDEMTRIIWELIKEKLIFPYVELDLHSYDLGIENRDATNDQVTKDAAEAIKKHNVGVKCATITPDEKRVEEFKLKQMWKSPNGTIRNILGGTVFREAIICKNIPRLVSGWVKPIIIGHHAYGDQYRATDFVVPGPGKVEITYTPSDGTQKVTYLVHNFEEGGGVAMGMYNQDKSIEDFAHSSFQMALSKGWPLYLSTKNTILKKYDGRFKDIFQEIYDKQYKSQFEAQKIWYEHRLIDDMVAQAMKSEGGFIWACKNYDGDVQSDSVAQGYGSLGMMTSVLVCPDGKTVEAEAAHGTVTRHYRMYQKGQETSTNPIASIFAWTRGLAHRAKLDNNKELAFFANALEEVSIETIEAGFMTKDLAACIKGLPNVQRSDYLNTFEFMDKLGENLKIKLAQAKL
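IDH1-R132H (0.5 ug/mL dispensed) in pH 7.5 Tris buffer was preincubated 30 min with compound, then given a substrate mix of 0.016 mM NADPH and 2 mM alpha-KG for 80 min at room temperature; remaining NADPH was read by diaphorase/resazurin fluorescence.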
TrxR1 inh: qHTS Assay for Inhibitors of Mammalian Selenoprotein Thioredoxin Reductase 1 (TrxR1): qHTS. Thioredoxin reductase 1, cytoplasmic (Rattus norvegicus), O89049. recombinant rTrxR1, NADPH fluorescence consumption, selenite substrate. Potency, µM (titrated, usually from 114 µM), actives largely listed as inhibitors. 390,000 tested, 1% active; also: nearly all actives have a fitted effect of over 65% in size
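Rat TrxR1 (90 nM in the dispensed reagent) was pre-reduced with 400 uM NADPH for 5 min at room temperature, then incubated with compound for 15 min. After 400 uM selenite was added, NADPH fluorescence (Ex 340/Em 450 nm) was followed for 8 min.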
PKM2 act: qHTS Assay for Activators of Human Muscle isoform 2 Pyruvate Kinase. AID 1631, 2009. Potency, µM (series often up to 57.5 µM), hits mostly activators. 260,000 tested, 0.34% active. purified PKM2, Kinase-Glo ATP luminescence, activation; response scale: 0% is enzyme alone, no compound; also: nearly all actives have a fitted effect of over 55% in size
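ATP formation by purified human PK-M2, quantified via coupled luciferase luminescence after 1 h at room temperature with 0.1 mM ADP and 0.5 mM PEP final.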
TrxR1 substrate: qHTS Assay for Substrates of Mammalian Selenoprotein Thioredoxin Reductase 1 (TrxR1): qHTS | Potency, µM (highest dose often 114 µM) | purified TrxR1 substrate turnover, NADPH consumption readout | 390,000 tested, 0.01% active; also: nearly all actives have a fitted effect of over 50% in size
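Rat TrxR1, dispensed at 90 nM, was prereduced with 400 uM NADPH (final) for 5 min at ~22 deg C, then incubated with compound 15 min before 400 uM selenite. A first-read NADPH fluorescence drop versus no-compound background flagged substrates.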
GALK inh: qHTS Assay for Inhibitors of Human Galactokinase (GALK); P51570; Purified GALK, Kinase-Glo residual ATP luminescence; Potency, µM (top dose mostly 57.5 µM), actives largely listed as inhibitors; 270,000 tested, 0.007% active; AID 1868, 2009
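GALK at 5 nM final was combined with compound, 35 uM ATP and 100 uM galactose in HEPES pH8.0 with MgCl2 and DTT. The reaction ran one hour at room temperature before luminescent ATP detection.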
Resorufin autofl: qHTS for Inhibitors of mutant isocitrate dehydrogenase 1 (IDH1): Cherrypicks Autofluorescence Interference. shares compounds with mIDH1 inhibitor. Resorufin detection reagent fluorescence interference, cell-free. inhibition of signal, % at 51.2 µM. 750 tested, under 10 active. AID 623980, 2012
WT IDH1 inh: qHTS for Inhibitors of mutant isocitrate dehydrogenase 1 (IDH1): Cherrypicks in WT IDH1. shares compounds with mIDH1 inhibitor. WT IDH1 enzyme, NADPH diaphorase/resazurin fluorescence. Potency, µM (titrated, usually from 115 µM), hits mostly inhibitors. 750 tested, 9% active; also: nearly all actives have a fitted effect of over 55% in size
Target sequence (O75874 whole entry, looked up): as the sequence (O75874 whole entry R132H, stated change not applied) above, with H132R counted along it
IDH1 R132H conf: qHTS for Inhibitors of mutant isocitrate dehydrogenase 1 (IDH1): Confirmation of Cherrypicks | shares compounds with mIDH1 inhibitor | 750 tested, 83% active | Potency, µM (titrated, usually from 76.6 µM), hits mostly inhibitors | AID 624002, 2012 | IDH1 R132H enzyme, NADPH diaphorase/resazurin fluorescence; also: nearly all actives have a fitted effect of over 50% in size
Each line names hits and unclear results; the compound was inactive in the other large screens (follow-up assays come after a bar, where shown). In the library only some 1.3% were active in any assay of this set; here they are far more common. Calls follow the shape of the dose curve; as a rule, active = well fitted curve in the direction sought with a large enough effect; inconclusive = small, poorly fitted or top-dose-only effect, or another doubt; inactive = no such curve, though single readings can be large; an effect the other way counts as inactive or inconclusive.

COC(=O)c1ccc(C2c3c(-c4ccc(Br)cc4)n[nH]c3C(=O)N2c2ccc(Cl)cc2)cc1 (configuration not stated)	none (no result: PKM2 act, GALK inh)
O=S1(=O)CCOC[C@H](c2ccccc2)N1Cc1ccc(Cl)cc1Cl	none (no result: Anesthetic bind, mIDH1 inhibitor, PKM2 act, GALK inh)
Cc1ccc(CNC(=O)C2CCCN(c3nnc(-n4c(C)ccc4C)s3)C2)cc1 (configuration not stated)	none (no result: mIDH1 inhibitor, PKM2 act, GALK inh)
CC(=O)c1ccc(NC(=O)Cn2ncc3c(C)n(Cc4ccc(F)cc4)c(C)c3c2=O)cc1	none (no result: PKM2 act, GALK inh)
CC1CCC(NC(=O)c2ccc(CS(=O)(=O)c3cccc(C(F)(F)F)c3)o2)CC1 (configuration not stated)	Anesthetic bind inconclusive (no result: PKM2 act, GALK inh)
Cc1cc(C)nc(SC2=CS(=O)(=O)c3ccccc32)n1	none
CCOC(=O)c1ccc(N2C(=O)c3n[nH]c(C)c3C2c2ccc(OC)cc2OC)cc1 (configuration not stated)	none
COc1cc2cnc(-c3ccccc3)c(-c3ccc(C(F)(F)F)cc3)c2cc1OC	mIDH1 inhibitor inconclusive (no result: Anesthetic bind, PKM2 act, GALK inh) | Resorufin autofl inactive | WT IDH1 inh inactive | IDH1 R132H conf 16µM
O=C1c2[nH]nc(-c3ccc(Br)cc3)c2C(c2cccc(O)c2)N1c1ccc(Cl)cc1 (configuration not stated)	mIDH1 inhibitor 40µM (no result: PKM2 act, GALK inh) | Resorufin autofl inactive | WT IDH1 inh inactive | IDH1 R132H conf 20µM
Cc1ccc2nc(/C=C/c3ccc(N(C)C)cc3)ccc2c1	none (no result: Anesthetic bind, mIDH1 inhibitor, PKM2 act, GALK inh)
Cc1ccc(C(C(=O)NC2CCCC2)N(C(=O)Cc2cccs2)c2cccc(C)c2C)o1 (configuration not stated)	mIDH1 inhibitor 9.3µM | Resorufin autofl inactive | WT IDH1 inh inactive | IDH1 R132H conf 6.3µM
Cc1ccc(-c2n[nH]c3c2C(c2cccc(O)c2)N(c2ccc(C(=O)O)cc2)C3=O)cc1 (configuration not stated)	none
CCOC(=O)c1[nH]c(C)c(/C(O)=C2\C(=O)C(=O)N(CCCN(CC)CC)C2c2cccnc2)c1C (configuration not stated)	none (no result: Anesthetic bind, PKM2 act, GALK inh)
Cc1cc(C(C)(C)C)oc1C(=O)NCCCNC(=O)c1oc(C(C)(C)C)cc1C	mIDH1 inhibitor inconclusive | Resorufin autofl inactive | WT IDH1 inh inconclusive | IDH1 R132H conf 11µM
O=C(O)c1cccc(S(=O)(=O)N2CCN(C(c3ccccc3)c3ccccc3)CC2)c1	mIDH1 inhibitor inconclusive | Resorufin autofl inactive | WT IDH1 inh inactive | IDH1 R132H conf 32µM
CN(C1=C(N2CCCCC2)C(=O)c2ccccc2C1=O)c1ccccc1	Anesthetic bind inconclusive, mIDH1 inhibitor inconclusive, TrxR1 inh inconclusive | Resorufin autofl inactive | WT IDH1 inh inactive | IDH1 R132H conf inconclusive
CCOc1ccc(N2C(=O)c3[nH]nc(-c4ccccc4)c3C2c2ccc(O)c(OC)c2)cc1 (configuration not stated)	mIDH1 inhibitor inconclusive (no result: PKM2 act, GALK inh) | Resorufin autofl inactive | WT IDH1 inh inactive | IDH1 R132H conf 20µM
C[C@@H]1C[C@H]2[C@@H]3CCC4=CC(=O)C=C[C@]4(C)[C@@]3(Cl)[C@@H](O)C[C@]2(C)[C@@]1(OC(=O)c1ccco1)C(=O)CCl	mIDH1 inhibitor 35µM (no result: Anesthetic bind, PKM2 act, GALK inh) | Resorufin autofl inactive | WT IDH1 inh inactive | IDH1 R132H conf 8.9µM
Cc1cccc(-c2c3c(=O)n(C)c(=O)n(C)c3c3cnc4ccccc4n23)c1	none (no result: PKM2 act, GALK inh)
Cc1cc(C)cc(N(C(=O)Cc2cccs2)C(C(=O)NC2CCCC2)c2ccc(C)o2)c1 (configuration not stated)	mIDH1 inhibitor 7.4µM | Resorufin autofl inactive | WT IDH1 inh inactive | IDH1 R132H conf 4µM
Cc1ccc(-n2c(=S)sc3c(=O)n(-c4ccc(F)cc4)c(SCC(=O)O)nc32)cc1C	mIDH1 inhibitor inconclusive (no result: PKM2 act, GALK inh) | Resorufin autofl inactive | WT IDH1 inh inactive | IDH1 R132H conf 13µM
CCc1cc(C(=O)c2ccc(OC)cc2)c(NC(=O)CN2CCCC2)s1	mIDH1 inhibitor 46µM | Resorufin autofl inactive | WT IDH1 inh inactive | IDH1 R132H conf 16µM
COC(=O)CCCC1=CC2=C(c3ccccc3)C(=O)C(C)(OC(=O)C3CCCC3)C(=O)C2=CN1Cc1ccccc1 (configuration not stated)	none (no result: Anesthetic bind, mIDH1 inhibitor, TrxR1 inh, TrxR1 substrate, GALK inh)
COc1ccc(NC(=O)c2sc3nc4c(c(-c5ccc(OC)cc5)c3c2N)C(=O)CC(C)(C)C4)cc1	none (no result: mIDH1 inhibitor, PKM2 act, GALK inh)
COC(=O)c1c(NC(=O)COC(=O)c2ccc(O)cc2)sc2c1CCCCC2	mIDH1 inhibitor inconclusive | Resorufin autofl inactive | WT IDH1 inh inactive | IDH1 R132H conf inactive
Cc1cc([N+](C)(C)C)cc(C)c1/C=C/c1ccnc2ccccc12	none (no result: Anesthetic bind, mIDH1 inhibitor, PKM2 act, GALK inh)
C/C(=N\NC(N)=S)c1cc(-c2ccccc2)c(-c2ccccc2)s1	mIDH1 inhibitor inconclusive | Resorufin autofl inactive | WT IDH1 inh inactive | IDH1 R132H conf inconclusive
COc1ccc(C2c3c(-c4ccccc4)n[nH]c3C(=O)N2c2ccc(C(=O)O)cc2)c(OC)c1 (configuration not stated)	mIDH1 inhibitor 40µM (no result: PKM2 act, GALK inh) | Resorufin autofl inactive | WT IDH1 inh inconclusive | IDH1 R132H conf 28µM
COc1cc(C2c3c(-c4cc(Cl)c(C)cc4O)n[nH]c3C(=O)N2Cc2cccnc2)ccc1O (configuration not stated)	Anesthetic bind inconclusive, mIDH1 inhibitor inconclusive | Resorufin autofl inactive | WT IDH1 inh inactive | IDH1 R132H conf 45µM
Cc1c(C(=O)Nc2ccc(F)c(F)c2)oc2ccc(S(=O)(=O)N(C)C3CCCCC3)cc12	none (no result: PKM2 act, GALK inh)
